The values that follow come from ChEMBL document CHEMBL3433997, “St. Jude Leishmania screening dataset” (2016).

Type in all cases: functional
For experiment [1], the target named is Solute carrier family 2, facilitated glucose transporter member 1 (Homo sapiens) (UniProt P11166). Briefly: ST_JUDE_LEISH: Cytotoxicity at 2uM final concentration against transgenic Leishmania Mexicana promastigotes LmGLUT1 that are glucose transport deficient and complemented with the human glucose transporter GLUT1. Activity is measured by DNA content using SYBR green in vitro.

For experiment [2], the target named is Hexose transporter 1 (Plasmodium falciparum) (UniProt O97467). Briefly: ST_JUDE_LEISH: Cytotoxicity at 2uM final concentration against transgenic Leishmania Mexicana promastigotes LmPfHT that are glucose transport deficient and complemented with the Plasmodium falciparum hexose transporter. Activity is measured by DNA content using SYBR green in vitro.
The target in experiment [3] is Glucose transporter (Leishmania mexicana) (UniProt O61059). As to the kind of experiment: ST_JUDE_LEISH: Cytotoxicity at 2uM final concentration against transgenic Leishmania Mexicana promastigotes LmGT2 that are glucose transport deficient and complemented with the L. Mexicana glucose transporter 2. Activity is measured by DNA content using SYBR green in vitro.

Chain of Solute carrier family 2, facilitated glucose transporter member 1 (Homo sapiens) (P11166 whole entry): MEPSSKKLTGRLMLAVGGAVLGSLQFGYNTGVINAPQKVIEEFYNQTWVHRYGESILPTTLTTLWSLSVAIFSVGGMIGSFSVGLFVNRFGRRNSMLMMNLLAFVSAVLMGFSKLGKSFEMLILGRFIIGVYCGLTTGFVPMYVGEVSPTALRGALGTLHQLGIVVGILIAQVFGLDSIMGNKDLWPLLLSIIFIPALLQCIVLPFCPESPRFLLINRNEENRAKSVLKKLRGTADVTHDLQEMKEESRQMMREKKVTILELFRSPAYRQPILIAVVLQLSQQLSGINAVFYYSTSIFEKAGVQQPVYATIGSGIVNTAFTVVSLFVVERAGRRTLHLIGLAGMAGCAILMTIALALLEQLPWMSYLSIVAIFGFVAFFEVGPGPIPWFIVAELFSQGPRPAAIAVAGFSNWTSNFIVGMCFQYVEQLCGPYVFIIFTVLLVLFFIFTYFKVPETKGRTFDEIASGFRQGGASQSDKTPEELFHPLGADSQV

In the case of `COc1cc(Nc2ncnc3cc(OC)c(OC)cc23)cc([N+](=O)[O-])c1`, the results for the inhibition in experiment [1], in experiment [2] and in experiment [3] were -1.65%, 0.11% and -0.41%, respectively.

On to `COCCOc1ccc(C(F)(F)F)cc1NC(=O)Cc1c(F)cccc1Cl`, for which the inhibition (in general, the change of the read-out against control, counted positive when it falls) in experiment [1] is 11.3%; in experiment [2] it was 8.21%; in experiment [3], 6.01%.

For `Cc1nc2ccccc2n1C1CC2CCC(C1)N2CCCC1(c2ccccc2)CCN(C(=O)OCc2ccccc2)CC1` (stereo unspecified), the results for the inhibition in experiment [1], in experiment [2] and in experiment [3] were 3.25%, 0.85% and 2.57%, respectively.

With `Cc1sc(NC(=O)c2ccc([N+](=O)[O-])cc2Cl)c(C(N)=O)c1C`, the inhibition in experiment [1] was 2.24%; in experiment [2] it was 2.08%; in experiment [3], 2.74%.

As for `Cc1noc(C)c1-c1cccc(CNCc2ccc(-c3ccc(-c4nc5cc(F)ccc5[nH]4)s3)cc2)c1`, the figures for the inhibition in experiment [1], in experiment [2] and in experiment [3] were 11.2%, 10.3% and 10.2%, respectively.

Turning to `Cc1cccc2nc(-c3ccc(-c4ccc(CNCCCN5CCCC5=O)cc4)s3)[nH]c12`, the results for the inhibition in experiment [1], in experiment [2] and in experiment [3] were 2.02%, 3.54% and 3.25%, respectively.

Regarding `COCCN1CCC(N(Cc2ccc(-c3ccc(C(F)(F)F)cc3)cc2)C(=O)Cn2c(CCc3cccc(F)c3F)cc(=O)c3c2CCC3)CC1`, the values for the inhibition in experiment [1], in experiment [2] and in experiment [3] were -2.35%, -0.63% and -2.32%, respectively.

`CCC[C@@H]([C@@H](CC1CCCCC1)C(=O)N[C@H](C(=O)Nc1nccs1)C(C)(C)SCCOCCOCC)N(O)C=O`: the inhibition in experiment [1] was 6.4%; in experiment [2], 5.16%; in experiment [3], 5.39%.

`Cc1ccc(C(=O)NC2CCN(CCNC(=O)Nc3cc(C)nc4ccccc34)CC2)cc1`: the inhibition in experiment [1] was -1.56%; in experiment [2], 0.53%; in experiment [3], -1.45%.

For the compound `Nc1ncc(-c2cccc(F)c2)cc1-c1nc2cc(F)ccc2[nH]1`, the inhibition in experiment [1] stood at 4.17%; in experiment [2], 11.1%; in experiment [3], 6.56%.

For the compound `COc1ccc(-c2onc(C(F)(F)F)c2-c2ccc(Br)cc2)c(O)c1`, the inhibition in experiment [1] was 2.09%; in experiment [2], 2.27%; in experiment [3], 1.56%.

Take `CC1(CCCCN2CCC(c3c[nH]c4cnccc34)CC2)C(=O)Nc2cccc(Cl)c21` (stereo unspecified): the inhibition was 0.37% in experiment [1], 0.54% in experiment [2] and 1.21% in experiment [3].

`COc1ccc2nccc([C@@H](O)CN3CCC(NC(=O)C(=O)c4c[nH]c5c(C)cccc45)CC3)c2c1`: the figures for the inhibition in experiment [1], in experiment [2] and in experiment [3] were 0.46%, 0.43% and 0.45%, respectively.

In the case of `COc1cccc([C@@H](CC(=O)Nc2cc(C(F)(F)F)ccc2OC)Nc2ccc(C#N)c3ccccc23)c1`, the inhibition amounted to 7.27% in experiment [1], 5.34% in experiment [2] and 4.83% in experiment [3].

Take `COc1cc(NC(=O)N2CCOC(CCN3CCC4(CCc5ccccc54)CC3)(c3ccc(Cl)c(Cl)c3)C2)cc(OC)c1` (stereo unspecified): the inhibition was 3.64% in experiment [1], 1.66% in experiment [2] and 1.53% in experiment [3].

Take `CCOc1cc(C(=O)NC2CCN(Cc3ccccc3)CC2)ccc1-c1nc2cc(Cl)c(Cl)cc2[nH]1`: the inhibition is 2.82% in experiment [1], 5.07% in experiment [2] and -0.27% in experiment [3].

For the compound `CC[C@H](C)CNC(=O)c1cncc(-c2ccc(CN3CCC(N4CCCC4)CC3)cc2)c1`, the inhibition in experiment [1] was 0.53%; in experiment [2], 0.26%; in experiment [3] it was 1.05%.

For `Cc1cc2ccccc2n1CC(=O)N1CC(C(=O)N2CCCCC2)Oc2ccccc21` (stereo unspecified), the values for the inhibition in experiment [1], in experiment [2] and in experiment [3] were -0.25%, 3.02% and 2.89%, respectively.

With `Cc1ccc(S(C)(=O)=O)cc1/C=C/C(=O)O`, the inhibition in experiment [1] amounted to 9.4%; in experiment [2] it was 8.46%; in experiment [3], 10.4%.

On to `CN1CCCN(Cc2ccc(-c3cccc(NC(=O)c4cccc(F)c4)c3)cc2)CC1`, for which the inhibition in experiment [1] amounted to 12.9%; in experiment [2], 9.38%; in experiment [3], 7.57%.

With `Oc1ccc(-c2cc(COc3ccccc3C(F)(F)F)c(C3=CCNCC3)cc2COc2ccccc2C(F)(F)F)cc1`, the inhibition in experiment [1] is 2.69%; in experiment [2], 2.67%; in experiment [3], -0.12%.

For the compound `C=C1C(C(=O)OCC)=CN(CC)c2cc(O[C@@H]3CCN(C(=O)OC(C)(C)C)C3)ccc21`, the figures for the inhibition in experiment [1], in experiment [2] and in experiment [3] were 6.89%, 5.44% and 6.99%, respectively.

Take `COc1ccc(C2CC(c3cccs3)=NN2C(=O)c2ccco2)cc1OC` (stereo unspecified): the inhibition was 5.38% in experiment [1], 4.8% in experiment [2] and 4.31% in experiment [3].

On to `CCOC(=O)c1cn(CC)c2cc(N3CCCCC3)c(F)cc2c1=O`, for which the inhibition in experiment [1] is 3.39%; in experiment [2], 3.64%; in experiment [3] it was 4.37%.

In the case of `COc1ccc(-c2ccc(NC(=O)c3cccc(C#N)c3)cc2)cc1CN1CCNCC1`, the inhibition in experiment [1] is 9.28%; in experiment [2], 5.74%; in experiment [3] it was 4.28%.

For `Cc1ccc(O)c(Nc2c3c(c(C#N)c4nc5ccccc5n24)CCC3)c1`, the inhibition was 2.48% in experiment [1], 1.2% in experiment [2] and -0.54% in experiment [3].

For the compound `O=S(=O)(NCCN1CCCC1)c1ccc(-c2cccc(CNC3Cc4ccccc4C3)c2)cc1`, the inhibition is 2.76% in experiment [1], 8.98% in experiment [2] and 6.15% in experiment [3].

For the compound `CC(=O)Nc1cccc(C(=O)Nc2ccc(-c3ccc(-c4nc5cccc(C)c5[nH]4)s3)cc2)c1`, the results for the inhibition in experiment [1], in experiment [2] and in experiment [3] were -0.38%, 1.16% and 0.04%, respectively.

`COc1ccccc1CCCON1C(=N)N=C(N)NC1(C)C`: the inhibition in experiment [1] was determined as 5.24%; in experiment [2], 5.03%; in experiment [3], 4.51%.

With `Cc1cccc(C(=O)Nc2ccnc(N3CCC(N(C)Cc4ccccc4)CC3)c2)c1`, the figures for the inhibition in experiment [1], in experiment [2] and in experiment [3] were -1.46%, -0.98% and -0.83%, respectively.

As for `O=C(CCCCCCc1ccccc1)Nc1ccc2nc3c(c(NCc4ccccc4)c2c1)CCCC3`, the inhibition in experiment [1] was -0.24%; in experiment [2] it was 1.39%; in experiment [3] it was -2.98%.

As for `c1ccc(-c2ccc(CNCc3ccc(-c4cccc(-c5nc6ccccc6[nH]5)c4)cc3)s2)nc1`, the inhibition was found to be 1.04% in experiment [1], 2.78% in experiment [2] and 0.61% in experiment [3].
